Data as given in PubChem BioAssay AID1345083 (National Center for Advancing Translational Sciences (NCATS), 2018).
Hit rate of the full screen: of about 94,000 compounds, about 6,200 (6.6%) were called active. Another 31% or so got no clear call; they are omitted. Calls come from the whole dose curve; as a rule, active = well fitted inhibition curve with a large enough effect; inconclusive = small, poorly fitted or top-dose-only effect; inactive = flat fitted curve, though single readings scatter. The entries come from a sample that favours actives as a whole.

experiment: Cytotoxic Profiling in HEK 293 Cell Line of Diverse Libraries Using Quantitative High-Throughput Screening; settings: HEK 293 viability, ATP luminescence (CellTiter-Glo), 48-72 h; series mostly up to 115 µM; activity change, negative = cytotoxicity: at the top concentration; note: nearly all actives have a fitted effect of over 60% in size
Outline: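 CellTiter-Glo luminescence (cellular ATP) was read after 48 or 72 hr of compound exposure at 37 degree Celsius. Cells were HEK 293 plated at 250 cells/well.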
% is set by controls: 0 for no effect and ±100 for the full control effect; potency is the fitted concentration of half-maximal effect.

Compound	activity change, negative = cytotoxicity	Potency	outcome
COCCN1C(=O)Cc2ccccc2C1C(=O)NCC1CCCCC1 (centres undefined)	10% (inactive)		
Cn1ncc2c(C(=O)NCc3ccc(F)cc3)cc(-c3cccc(C(F)(F)F)c3)nc21	-13.2% (inactive)		
COc1ccc(O[C@H]2COCCN(Cc3nccn3C)C2)cc1	-11.1% [at 172 µM] (inactive)		
O=C(NC1CCNC1)C1CCN(c2nc(-c3ccccc3)nc3c2CCC3)CC1 (centres undefined)		35.5 µM (active)	
CCCn1cnc2c1CN(S(=O)(=O)c1ccc(C#N)cc1)[C@H](C(=O)OC)C2		inactive	
COCCNC(=O)C1COC2(CCN(C(=O)c3ccc(F)cc3)CC2)N1C(=O)c1ccccc1C (centres undefined)	-16.6% (inactive)		
Cc1ccccc1CN1CCC2(C1)C(=O)N(C)C(=O)N2C (centres undefined)	-6.62% (inactive)		
COCc1cc(C[C@@H]2CC[C@H](O)[C@@H](CN(C)C)O2)no1	2.42% [at 230 µM] (inactive)		
O=C(NC1CCCN(c2cc(-c3ccc(F)cc3)[nH]n2)C1)c1ccc(Br)cc1 (centres undefined)		39.8 µM (active)	
COCCN1CCC2(CCC1=O)CCN(C(=O)c1sc(C)nc1C)CC2	0.502% (inactive)		
CCOc1ccc(CN2CCN(CC(N)=O)CC2CCO)cc1 (centres undefined)			inactive
O=C1CCC2(CCCN(C(=O)c3ccc(F)cc3)C2)CN1CCc1cnc[nH]1 (centres undefined)	-7.95% (inactive)		
CS(=O)(=O)N1C[C@H]2CCN(C(=O)c3ccncc3F)C[C@H]21	2.85% (inactive)		
COc1ccccc1C(=O)N1CCC2(CC1)CC(=O)c1ccccc1O2		112 µM (active)	
O=C1NCc2ccccc2CC12CCN(Cc1ccc(O)cc1)CC2	2.63% (inactive)		
CCn1nccc1C(=O)N1CCC2(CC1)CC(N(Cc1ccc(F)cc1)C1CC1)CCO2 (centres undefined)		39.8 µM (active)	
COc1ccc(Nc2ccnc(N3CCCC(C(=O)NCc4ccc(C(F)(F)F)cc4)C3)n2)cc1 (centres undefined)		20 µM (active)	
CCc1cccc(NC(=O)C2(C)CCCCC(=O)N2)c1 (centres undefined)	-14% (inactive)		
Cc1ccc(-c2cccc(CN3CCCC3C(=O)NCC(F)(F)F)c2)cc1Cl (centres undefined)		31.6 µM (active)	
Cc1ccc(C2Cn3cnc(C(=O)N4CCC(C(=O)NCc5cccc(Cl)c5)CC4)c3CO2)cc1 (centres undefined)	-16.9% (inactive)		
CCOc1cc(C)c(CN2C[C@@H](CN(C)C)C[C@H](CO)C2)cc1C(C)C		35.5 µM (active)	
O=C(c1ccccc1F)N1CCCC2(CN[S+](=O)([O-])c3cccnc3N2)C1 (centres undefined)			inactive
CN1CCCN(c2ccc(C(=O)N3CCC(N4CCOCC4)CC3)cn2)CC1	-2.17% (inactive)		
Cn1ncc2c(C(=O)NCC(F)(F)F)cc(-c3ccc(C(F)(F)F)cc3)nc21	0.478% (inactive)		
CNC(=O)c1cc(C)nc2onc(C3CCCN3C(=O)Cc3ccc(F)cc3)c12 (centres undefined)	-7.3% (inactive)		

Compound	activity change, negative = cytotoxicity	Potency	outcome
O=C(Nc1cccnc1)O[C@H]1COCCN(c2nc3ccccc3s2)C1	-19% [at 172 µM] (inactive)		
Cn1ccnc1CN1CCCC(CCC(=O)Nc2ccccc2F)C1 (centres undefined)		inactive	
O=C(C1CC=CC1)N1CCC2(CC1)NCCc1c2[nH]c2ccccc12		39.8 µM (active)	
COCc1cccc(C(=O)N2CC[C@@](C)(O)[C@@H](O)C2)n1	-0.59% (inactive)		
Cc1ccccc1C(=O)NCc1c[nH]c2ncccc12	-4.04% [at 172 µM] (inactive)		
Cc1ccc(NC(=O)N2CC[C@H]3C(=O)NCCCCCN(Cc4cccnc4)[C@@H]3C2)cc1C			inactive
O=C(NCCc1ccccc1)c1ccc2oc(-c3cccnc3)nc2c1	-15.5% (inactive)		
COc1ccccc1-c1cccc(CN2CCCC(C(=O)NCC3CC3)C2)c1 (centres undefined)		39.8 µM (active)	
CN(CCc1noc(C2CN(S(=O)(=O)c3ccccc3)C2)n1)C(=O)c1ccncc1	-17.8% (inactive)		
Cc1cc(C(=O)N2CCCCC2c2noc(COc3ccc(F)cc3)n2)nn1C (centres undefined)	-29.3% (inactive)		
COCCN1C(=O)c2ccccc2C(C(=O)NC2CC2)C12CCCCC2 (centres undefined)	-7.97% (inactive)		
O=C(NCC1CCCO1)c1csc(N2CCN(c3ccccc3F)CC2)n1 (centres undefined)		89.1 µM (active)	
Cc1ccc(CNC(=O)c2ccc3c(c2)N(C)C2CCCCN2C3=O)cc1C (centres undefined)	-7.81% (inactive)		
O=C(NCc1nnc2n1C(C(=O)NCCc1ccc(Cl)cc1)CC2)c1ccc(Cl)cc1Cl (centres undefined)	-7.78% (inactive)		
Cc1oc(-c2cccc(Oc3ccccc3)c2)nc1CN1CCOC(CCN)C1 (centres undefined)		28.2 µM (active)	
Cc1cccc(-c2noc([C@@H]3Cc4nc[nH]c4CN3C(=O)CCC(=O)O)n2)c1	2.48% [at 172 µM] (inactive)		
O=C(CCC1CCN(S(=O)(=O)c2ccccc2)CC1)NCc1ccccn1	-11.2% (inactive)		
Cc1ccc(CC(=O)N2CCC(Cc3nc(-c4cnccn4)no3)CC2)cc1			inactive
COc1ccc(Nc2ccc3c(n2)CN(Cc2ccccc2C)C(=O)CO3)cn1		100 µM (active)	
COc1ccc(-c2noc(-c3nnn4c3COC(c3ccc(OC)cc3)C4)n2)cc1 (centres undefined)	17.9% (inactive)		
Cc1nn(-c2ccc(C(C)C)cc2)c(C)c1[C@@H]1C=C[C@@H](NC(=S)NCC(C)C)C1		25.1 µM (active)	
COCCn1c(=O)n([C@H]2CCCN(C(=O)c3cc(C)n(C)n3)C2)c2ncccc21	0.0693% (inactive)		
O=c1c2nc(OCc3ccc(-n4cccn4)cc3)ccc2ncn1Cc1ccccc1		28.2 µM (active)	
O=C(CCCc1ccccc1)Nc1ccc(-c2nnc3n2CCCC3)cc1	-2.04% (inactive)		
CCOCCOC1CCN(C(=O)NCc2ccc(C)cc2)CC1	-9.46% (inactive)		

Compound	activity change, negative = cytotoxicity	Potency	outcome
O=C(c1ccn[nH]1)N1CCC[C@H](n2c(=O)n(CC3CC3)c3cccnc32)C1	-3.78% (inactive)		
CCCNC(=O)N1CCCC1c1nc(C2CCOCC2)no1 (centres undefined)	-1.86% (inactive)		
CC1(C(=O)NCc2ccc3c(c2)OCO3)CCc2cnc(NCc3ccccc3)nc21 (centres undefined)		70.8 µM (active)	
COc1cccc(CN2CC(O)CN(S(C)(=O)=O)CC2=O)c1OC (centres undefined)			inactive
CCC(C(=O)Nc1ccc2c(c1)CN(Cc1cc(F)cc(F)c1)C(=O)CO2)c1ccccc1 (centres undefined)		44.7 µM (active)	
Cc1cccc(CC(=O)N2CCC(c3n[nH]c(=O)n3-c3ccccc3)CC2)c1			inactive
Brc1cccc(-c2noc(-c3nc(-c4ccncc4)no3)n2)c1	4.91% (inactive)		
COCCN(C)Cc1ccc(CC2CCN(C(=O)C3(c4ccc(OC)cc4)CC3)CC2)cc1		39.8 µM (active)	
CC(=O)N1Cc2ccccc2CC2(CCCCN2C)C1 (centres undefined)	-7.55% [at 172 µM] (inactive)		
Cc1ccc(-c2ccc3nnc(CNC(=O)c4cccnc4)n3n2)cc1C	-0.42% (inactive)		
COCc1ccc2c(c1)c(OC(C)(C)C(=O)NC1CCC(O)CC1)nn2Cc1cccnc1 (centres undefined)	-3.5% (inactive)		
CCOc1ccccc1NC(=O)CN1C(=O)C(c2ccccc2)=NC12CCCC2		79.4 µM (active)	
CNC(=O)c1cc(C)nc2onc(C3CCCN(C(=O)c4ccccn4)C3)c12 (centres undefined)	-3.14% (inactive)		
O=C(Nc1ccc(F)cc1)C1CCCN(Cc2cccc(-c3ccc(F)cc3F)c2)C1 (centres undefined)		35.5 µM (active)	
COc1ccc(CN2CCc3ncc(C(=O)Nc4ccccc4C)n3CC2)cn1			inactive [at 172 µM]
COCc1nnc2n1CCC(NC(=O)NCCc1ccccc1)CC2 (centres undefined)	-2.98% (inactive)		
C=CCN(C)c1nc(C)nc2c1CCN(C(=O)N1CCOCC1)CC2	2.16% (inactive)		
CCN(C1CCN(C)CC1)C1CN(C(=O)c2nccc3ccccc23)C1	-0.681% (inactive)		
O=C(NCCC1CCN(C(=O)Nc2cc(F)ccc2F)CC1)c1cc(F)ccc1F	-7.51% (inactive)		
O=C(c1ccc(CO)o1)N1CCC2(CC1)[C@H](O)C[C@@H]2OCCO	-5.07% (inactive)		
Cc1cnc(CC2CCN(S(=O)(=O)c3ccc(C#N)cc3)C2)n1Cc1ccccc1 (centres undefined)		44.7 µM (active)	
COc1ccc2[nH]c3c(c2c1)CCNC31CCN(C(=O)Cn2ccnc2)CC1	-3.22% (inactive)		
NC(=O)c1cccnc1OC1CCN(Cc2cccnc2)CC1	-1.27% (inactive)		
Cc1ccc(OCCC2CCN(C(=O)CCN3C(=O)NC(C)(C)C3=O)C2)cc1 (centres undefined)	-19.8% (inactive)		
CC(C)(C)CC(=O)Nc1ccc2c(N3CCOCC3)ncnc2c1	-29.9% (inactive)		

Compound	activity change, negative = cytotoxicity	Potency	outcome
O=C(CN1C(=O)NC2(CCOCC2)C1=O)Nc1cccc(Br)c1	-9.49% (inactive)		
COc1ccc(C2Cn3nnc(C(=O)N4CCC(C(=O)NCc5ccc(C)cc5)CC4)c3CO2)cc1 (centres undefined)	-5.15% (inactive)		
CCCS(=O)(=O)N1Cc2c(ncn2Cc2ccc(Cl)cc2)C[C@H]1C(=O)OC			inactive [at 172 µM]
COC(=O)COc1cccn2c(=O)c(-c3cc(C)n(-c4ccc(C)cc4C)n3)c(C)nc12	-13.2% (inactive)		
Cc1nnc2ccc(N3CCC(NC(=O)c4ccccc4Cl)C3)nn12 (centres undefined)	-3.86% (inactive)		
O=C(NCCc1ccccc1)N1CCCCCC1CN1CCOCC1 (centres undefined)	1.18% (inactive)		
CN(CC1CCOC1)C(=O)c1ccccc1Br (centres undefined)	-14.7% (inactive)		
CCn1c(C2CCCNC2)nn(Cc2ccc(C(=O)NC)o2)c1=O (centres undefined)	0.0264% (inactive)		
O=S(=O)(Cc1cccc(F)c1)N1CCC(C2CCNC2)CC1 (centres undefined)	-18.2% (inactive)		
COc1ccccc1Nc1ccnc(N2CCC(C(=O)NCc3ccc(C(F)(F)F)cc3)CC2)n1		31.6 µM (active)	
COCCn1c(C)nnc1-c1cc(-c2cccc(F)c2)ccn1	-14.4% [at 172 µM] (inactive)		
C[S+](=O)([O-])NC1CC2(CCN(Cc3ccc(O)cc3)CC2)c2ccccc21 (centres undefined)	-13.3% (inactive)		
COc1cccc(-c2cn(C3CCN(C(=O)c4ccc(Cl)cc4)CC3)c(=O)[nH]2)c1	-23.2% (inactive)		
COc1ccc(-n2nc(C3CCN(Cc4ccccn4)CC3)[nH]c2=O)cc1		12.6 µM (active)	
CN(Cc1cccc2ccccc12)C1CCc2ccccc21 (centres undefined)	1.89% [at 172 µM] (inactive)		
COc1ccccc1-c1cccc(C(=O)N2CCC[C@H]2C(=O)N(C)C)c1	-0.487% (inactive)		
O=C(NCc1ccc2c(c1)OCO2)C1CCCN(Cc2cccc(-c3cccs3)c2)C1 (centres undefined)		28.2 µM (active)	
COC(=O)[C@@H]1Cc2ncn(Cc3ccc(OC)cc3)c2CN1S(C)(=O)=O	-6.58% [at 172 µM] (inactive)		
COc1c(F)cccc1CN1CCOc2cc([S+](=O)([O-])N(C)C)ccc2C1		79.4 µM (active)	
CC(C)(C)c1nc(C(=O)N2CCOCC2)n2ccccc12	-9.1% [at 172 µM] (inactive)		
COc1ccc(-c2nc(C)nc3c2CN([S+](C)(=O)[O-])CC3)cc1	2.07% (inactive)		
Cn1c(=O)[nH]cc(CC(=O)N2CCn3nc(Cc4ccccc4)cc3C2)c1=O	-15.7% (inactive)		
CCCN(CC1CCOC1)S(=O)(=O)c1ccccc1Cl (centres undefined)			inactive
O=C(O)CCC(=O)N1CCOC2(CCN(C(=O)c3ccccc3)CC2)C1	-11% (inactive)		
